# Entries with a potency or affinity are not part of this list. The source made the active and inactive calls.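 Rule for the calls: active = fitted half-maximal concentration for loss of cell signal no higher than twice the top valid tested concentration; inconclusive = flat curve at 30 to 70% inhibition, or poor fit; inactive = flat within 30%, signal rise, or potency above limit.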
# Test: cytotoxicity toward MDA-MB-231 breast cancer cells – cell-based, CellTiter-Glo luminescence, cherry-pick, cytotoxicity control for RAD54 inhibitor project, dose response (AID 651692);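 note: more negative values mean stronger loss of viable cell signal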
# Conditions: MDA-MB-231 viability, 24 h; series mostly up to 26 µM
row,SMILES,outcome
1,CCOC(=O)c1cnc2ccc(OCC)cc2c1NCCCN1CCOCC1,inactive
2,O=C(NCCCN1CCCC1)c1cc2c(Cl)nc3ccccc3c2s1,inactive
3,Nc1c(C(=O)NCCN2CCOCC2)c2nc3ccccc3nc2n1-c1ccccc1,inactive
4,CN1CCC[C@H]1CCNc1ccc2c(=O)c3ccccc3n(C)c2c1,inactive
5,Cc1ccc2nc(C)cc(Nc3ccc4c(c3)OCCO4)c2c1,inactive
6,COc1ccccc1C(=O)C(O)c1ccccc1OC (stereo not drawn),inactive
7,Cn1c2ccc(F)cc2c2ncn(CCCN(CCO)CCO)c(=O)c21,inactive
8,CCOC(=O)c1cnc2c(ccc3ccccc32)c1NCCN(C)C,inactive
9,Nc1cccc2nc3ccccc3cc12,inactive
10,CCN(CC)CCNc1ccc(CO)c2oc3ccccc3c(=O)c12,inactive
11,COc1ccc(C(=O)CN2CCN(CCN3C(=O)c4cccc5cccc(c45)C3=O)CC2)cc1,inactive
12,CCOc1ccc2[nH]c3c(NCCN(C)C)ncnc3c2c1,inactive
13,O=C(NCCCN1CCOCC1)c1cnn2c(-c3ccccc3)cc(-c3ccccc3)nc12,inactive
14,COc1cc2nc(Nc3ccc(F)cc3)nc(N)c2cc1OC,inactive
15,COc1cccc(-c2cnc3c(NC(C)=O)cc(-c4cccc(C(=O)NCCN(C)C)c4)cn23)c1,inactive
16,COc1cc(NCCCNC(C)C)c2nccc(C)c2c1,inactive
17,CCN1CCN(c2cc(C)c3cc(NC(=S)NCCN(C)C)ccc3n2)CC1,inactive
18,Cn1c(NCCN2CCCC2)nc2cc(-c3ccsc3)sc2c1=O,inactive
19,CN(C)CCN(C(=O)CN1C(=O)c2ccccc2C1=O)c1nc2cc3c(cc2s1)OCCO3,inactive
20,Clc1ccc2[nH]c3c(NCCCN4CCOCC4)ncnc3c2c1,inactive
21,CC(CCCN1CCCC1)Nc1ccnc2cc(Cl)ccc12 (stereo not drawn),inactive
22,OCCN1CCN(c2ncnc3sc(-c4ccccc4)cc23)CC1,inactive
23,CN(C)C(CNC(=O)CCCN1C(=O)c2cccc3cccc(c23)C1=O)c1ccccc1 (stereo not drawn),inactive
24,CCN(CC)Cc1cc2[nH]c3c4ccc(Cl)cc4ncc3c2cc1OC,inactive
25,Cc1cc(C)c2c(c1)c1nnc(SCCN3CCCCC3)nc1n2C,inactive
26,Cc1nc2ccccc2c2oc(C(=O)N3CCC(N4CCCCC4)CC3)cc12,inactive
27,COc1cc2[nH]c3c(=O)n(CCN(C(C)C)C(C)C)cnc3c2cc1OC,inactive
28,CN(C)CCCNc1nc2cc(-c3ccc(C(=O)N4CCN(C)CC4)cc3)sc2c(=O)n1C,inactive

# Source: PubChem BioAssay AID651692 (Broad Institute, 2012)
